From PubChem BioAssay
NS1 function inh: inhibitors of influenza NS1 protein function. AID 2326. Potency, µM (doses to about 46.1 µM), inactives show top-dose activity, positive = more growth. 0.4% of 270,000 active; further: potency means the concentration at half of the fitted maximal effect; actives are rising curves; nearly all actives have a fitted effect of over 50% in size
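S. cerevisiae expressing influenza A NS1, grown in glucose, washed, then diluted 1:100 into pH 6.0 -URA galactose medium with 23 nl compound. Growth recovery read as OD600; NS1-free strain serves as control.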
Tb PYK inh: T. brucei pyruvate kinase inhibition; TbPYK enzyme, Kinase-Glo Plus ATP luminescence, 45 min; Potency, µM (doses to about 76.8 µM), inactives show top-dose activity, negative = inhibition, usual class: inhibitors; 0.12% of 410,000 active; active means well fitted curve in the direction sought with a large enough effect; inconclusive means small, poorly fitted or top-dose-only effect, or another doubt; inactive means no such curve, though single readings can be large; an effect the other way counts as inactive or inconclusive; further: potency means the concentration at half of the fitted maximal effect; on the % scale 0 is the no-effect control and ±100 the full control effect; nearly all actives have a fitted effect of over 50% in size
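Screened from lowest to highest concentration, compounds were pinned into TbPYK/substrate mixtures, and ADP (130 uM final) was added. Plates sat at room temperature for 45 min prior to Kinase-Glo Plus detection by luminescence.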
LmPK inhibitor: LmPK (Leishmania mexicana) enzyme inhibition. Q27686. purified LmPK, Kinase-Glo ATP luminescence, 1 h. Potency, µM (top dose mostly 57.5 µM), without a hit: top-dose activity change, negative = inhibition, usual class: inhibitors. 0.37% of 290,000 active. AID 1721; active means well fitted curve in the direction sought with a large enough effect; inconclusive means small, poorly fitted or top-dose-only effect, or another doubt; inactive means no such curve, though single readings can be large; an effect the other way counts as inactive or inconclusive; further: potency means the concentration at half of the fitted maximal effect; on the % scale 0 is the no-effect control and ±100 the full control effect
Target sequence (Q27686 whole entry, looked up): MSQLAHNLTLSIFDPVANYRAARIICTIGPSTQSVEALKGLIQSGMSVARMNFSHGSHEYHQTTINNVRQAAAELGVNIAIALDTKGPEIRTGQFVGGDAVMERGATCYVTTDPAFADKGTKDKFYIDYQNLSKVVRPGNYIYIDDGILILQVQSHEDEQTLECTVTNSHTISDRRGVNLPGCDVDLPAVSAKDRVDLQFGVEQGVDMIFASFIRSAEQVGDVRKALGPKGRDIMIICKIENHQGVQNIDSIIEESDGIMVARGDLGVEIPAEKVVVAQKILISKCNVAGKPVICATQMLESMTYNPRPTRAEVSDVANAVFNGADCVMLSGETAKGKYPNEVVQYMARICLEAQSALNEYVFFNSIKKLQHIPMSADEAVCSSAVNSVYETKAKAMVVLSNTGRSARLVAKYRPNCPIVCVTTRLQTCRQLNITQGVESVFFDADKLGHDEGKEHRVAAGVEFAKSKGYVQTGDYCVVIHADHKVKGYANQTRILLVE
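Screened at intermediate enzyme activity to detect both inhibitors and activators: LmPK at 0.1 nM, with a 0.5 nM enzyme column as activation reference. PEP 0.5 mM, ADP 0.1 mM; ATP detected by luminescence after 1 h.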
RE007 growth inh: less growth of the S. pombe RE007 Vpr strain | 0.21% of 360,000 active | AID 651644 | Potency, µM (highest dose often 92.2 µM), inactives show at the top dose activity change, negative = less growth, hits mostly inhibitors | S. pombe RE007 Vpr strain, BacTiter-Glo ATP luminescence, 24 h; active means well fitted falling curve with a large enough effect; inconclusive means small, poorly fitted or top-dose-only effect; inactive means no such curve, though single readings can be large or run the other way; further: potency means the concentration at half of the fitted maximal effect; on the % scale 0 is the no-effect control and ±100 the full control effect; nearly all actives have a fitted effect of over 50% in size
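Fission yeast strain RE007, carrying one chromosomally integrated HIV-1 vpr copy, was seeded at OD 0.01 in PMG+AL medium with 23 nL pinned compound. After 24 h at 30 °C and 99% humidity, viability was read by BacTiter-Glo luminescence.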
NS1 inh valid: influenza NS1 function inhibition validation; shares compounds with NS1 function inh; influenza NS1 function cell assay, 15-point titration; activity change, negative = inhibition, % at 32.9 µM; 1,400 tested, under 10 active; further: 0% is about no effect
An asterisk follows results filed as active; ? = inconclusive; . = no result given; ! = a repeat was not active; [ ] = remark or other dose. A selection: hits, their analogues and other compounds. The true share with any hit is near 0.77%. Unless noted, the call rests on the fitted dose curve.

SMILES	NS1 function inh	Tb PYK inh	LmPK inhibitor	RE007 growth inh	NS1 inh valid
CCCOc1ccc(N2C(=O)CC(N3CCN(c4ccccc4F)CC3)C2=O)cc1 (stereo not drawn)	-8%	2%	0%	-16%	.
Cc1[nH]c2ccc(-c3n[nH]c(=S)n3Cc3ccccc3)cc2c1C	7%	?	-26%	-4%	.
CCOc1ccc2[nH]c3c(c2c1)CNCC3	8%	-6%	-4%	1%	.
O=C(O)c1ccccc1-c1ccc(C(F)(F)F)cc1	.	-4%	.	.	.
Cc1cccc(N2CCN(CCCNc3ncnc4onc(-c5ccc(Cl)cc5)c34)CC2C)c1 (stereo not drawn)	.	-5%	.	.	.
CCn1c(-c2csc(C(C)C)c2)n[nH]c1=S	-46%	-61%	-24%	14%	.
Nc1nc2c(s1)COc1ccccc1-2	-65%	-18%	4%	-20%	.
CCOc1ccc(NC(=S)NCc2ccc3[nH]c(C)cc3c2)cc1	.	-1%	-10%[11.5 µM]	5%	.
CCOC(=O)c1ccc(-n2c(O)c(/C=N/NC(=O)C3COc4ccccc4O3)c3ccccc3c2=O)cc1 (stereo not drawn)	8.9µM*	4%	0%	3%	-3
C/C=C(/C)C(=O)O[C@H]1C(C)=C2C([C@@H]1OC(=O)CCCCCCC)[C@@](C)(OC(C)=O)C[C@@H](OC(=O)CCC)[C@@]1(O)[C@H]2OC(=O)[C@@]1(C)O (stereo partly drawn)	8.9µM*	.	.	.	36
C=CCN1CCCC1CNC(=O)c1cc(S(N)(=O)=O)cc(OC)c1OC (stereo not drawn)	.	3%	.	.	.
O=C(/C(=N/N=C/c1ccc(O)c(O)c1O)c1ccccc1)c1ccccc1	3.2µM*	-10%	4%	-8%	?
N#CC1=C(S)N=C(N)C(c2nc(-c3ccccc3)cs2)C12CCCCC2 (stereo not drawn)	11µM*	3%	0%	-18%	18
O=C1NC(=O)C2(Cc3ccccc3N3CCCC32)C(=O)N1c1ccc(Cl)cc1 (stereo not drawn)	11µM*	2%	4%	17%	16
CC(Sc1nc(N)cc(=O)[nH]1)C(=O)NNC(=O)c1cccc(Cl)c1 (stereo not drawn)	.	0%	.	-3%	.
O=C(NCc1ccc(C(F)(F)F)cc1)C12CN(Cc3ccccc3)CC1C(c1cccc([N+](=O)[O-])c1)=NO2 (stereo not drawn)	13µM*	0%	8%	10%	8
OC(COc1ccc(Cl)cc1)CN1CCN(c2cccc(Cl)c2)CC1 (stereo not drawn)	-52%	5%	1%	7%	.
c1ccc(CN2CCC3(CC2)SSC2(CCN(Cc4ccccc4)CC2)SS3)cc1	-3%	.	.	.	.
COc1ccc(NS(=O)(=O)c2ccc(OC)c(NC(=O)CCC3CCCC3)c2)cc1	?	-7%	0%	-9%	7
O=C(Nc1ccc(Cl)cc1C(F)(F)F)C(Sc1nnc(-c2cccs2)o1)c1ccccc1 (stereo not drawn)	25%	-20%	5%	12%	.
CCOC(=O)[C@H](CCc1ccccc1)N[C@H]1CCCN2CCC[C@@H](C(=O)O)N2C1=O	.	4%	.	.	.
O=C1NC(=O)C(c2ccccc2[N+](=O)[O-])=C1Nc1ccc(O)c(Cl)c1	35µM*!	-10%	1%	1%[18.4 µM]	-13
CCCCCc1cc(O)c2c(c1)OC(C)(C)C1CC=C(C)CC21 (stereo not drawn)	.	3%	.	.	.
Cn1c(=O)c2c(nc(NCCNc3nc4c(c(=O)n(C)c(=O)n4C)n3C)n2C)n(C)c1=O	-5%	.	.	.	.
COc1ccccc1C(=O)NNC(=S)NC(=O)c1sc2ccccc2c1Cl	?	-4%	-1%	1%	?
SMILES	NS1 function inh	Tb PYK inh	LmPK inhibitor	RE007 growth inh	NS1 inh valid
Cc1oc(-c2ccccc2F)nc1CS(=O)(=O)CC(=O)N1CCN(c2ccc(Cl)cc2)CC1	.	-4%	.	.	.
O=C(/C=C/c1ccc(Cl)c([N+](=O)[O-])c1)Nc1ccc(NC(=O)c2ccco2)cc1	2%	-4%	0%	-6%	.
Cc1nn(-c2ccccc2)c2[nH]c(=O)c(CNCc3ccc4c(c3)OCO4)cc12	7.9µM*	0%	0%	9%	7
O=C(Cn1c(SCCOc2ccccc2)nc2ccccc21)N1CCOCC1	.	0%	.	.	.
CCCCCCCN1C/C=C\C(c2ccc(OC)cc2)N(Cc2ccc(F)cc2)C(=O)[C@H]1Cc1ccccc1 (stereo partly drawn)	?	9%	3%	-2%	-27
Cc1onc(-c2ccccc2)c1C(=O)N[C@@H]1C(=O)N2[C@@H](C(=O)O)C(C)(C)S[C@@H]12	.	-10%	.	.	.
CCCCNC(=S)NCc1ccc2[nH]c(C)cc2c1	1.4µM*	0%	6%	-8%	-6
CC[C@]1(O)C[C@H]2CN(CCc3c([nH]c4ccccc34)[C@@](C(=O)OC)(c3cc4c(cc3OC)N(C=O)[C@H]3[C@@](O)(C(=O)OC)[C@H](OC(C)=O)[C@]5(CC)C=CCN6CC[C@]43[C@@H]65)C2)C1	.	-1%	.	.	.
COC(=O)c1ccc(CSc2nnc(NCc3ccccc3)s2)o1	14µM*	-17%	10%	11%	?
Cc1cccc(NC(=O)NCc2ccc3c(c2)cc(C)n3C)c1	11µM*	-2%	0%	1%	13
Cc1cnc(C(=O)OCC(=O)NC(=O)NC(C)C)cn1	1.4µM*	-16%	0%	-1%	-3
O=c1ccc(Cl)n[nH]1	7.9µM*	-7%	-9%	1%	14
COc1ccc(-n2c(CCc3ccccc3)n[nH]c2=S)cc1	8%	?	-8%	-4%	.
CC(C)CC(=O)Nc1sc2c(c1C#N)CC(C)(C)NC2(C)C	10µM*	9%	1%	-14%	-1
NC(CSCC(=O)O)C(=O)O (stereo not drawn)	.	4%	.	.	.
NC(=O)c1ccsc1NC(=O)C1CCCN1S(=O)(=O)c1ccc(Cl)cc1 (stereo not drawn)	8.9µM*	5%	10%	10%	-24
Cc1ccccc1N1C(=O)NC(=O)/C(=C\c2ccc3c(c2)CCCN3Cc2ccccc2)C1=O	?	-25%	3%	7%	-31
CC(C)(C)N(Cc1ccccc1)C(=O)CCc1ccccc1	?	1%	1%	-19%	-33
Cc1sc2ncn(CC(=O)Nc3ccc(C(C)C)cc3)c(=O)c2c1S(=O)(=O)N1CCN(c2ncccn2)CC1	.	-1%	.	.	.
Cc1nc(Cl)sc1C(=O)Nc1ccc(F)cc1	.	0%	.	10%	.
CCC(C)(C)n1nnnc1C(c1cc2cc(OC)c(OC)cc2[nH]c1=O)N1CCc2ccccc21 (stereo not drawn)	14µM*	5%	4%	9%	?
Cc1nnc(NC(=O)CSc2ncc(-c3ccccc3)[nH]2)s1	4.5µM*	-12%	-1%	4%	7
CN(CC(=O)Nc1ccc(Cl)c(Cl)c1)CC(=O)N1CCCCCC1	.	-6%	.	-4%	.
CCOC(=O)Nc1ccc2c(CN3CCN(S(=O)(=O)c4ccccc4)CC3)cc(=O)oc2c1	8.9µM*	-5%	4%	-9%	4
O=C(NCCCN1CCOCC1)C1CC(=O)N(C2CCCCC2)C1 (stereo not drawn)	1µM*	3%	-4%	1%	-20
